Test results taken from PubChem BioAssay (NCATS).
Records with an inconclusive call do not appear. Entries that show only a call come without a potency. Activity calls are given as the source filed them. The call rests on the fitted dose curve; in most records, active means well fitted curve in the direction sought with a large enough effect; inconclusive means small, poorly fitted or top-dose-only effect, or another doubt; inactive means no such curve, though single readings can be large; an effect the other way counts as inactive or inconclusive.

Experiments:
[1] = MultiTox-Fluor Cytotoxicity Assay - LYMP1-003 - Dead Cells (AID 961); further: nearly all actives have a fitted effect of over 70% in size
Procedure, shortened: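 LYMP1-003 human lymphoblastoid cells (2500/well) exposed to compound 16 h at 37 C in complete medium; dead-cell protease read with bis-AAF-R110 fluorescence (Ex/Em 485/520) after 60 min at room temperature. Normalized to DMSO and 15 uM tetraoctylammonium bromide; AC50 from Hill fit.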

[2] = MultiTox-Fluor Cytotoxicity Assay - LYMP1-003 - Live Cells (AID 962); further: potency means the concentration at half of the fitted maximal effect
Procedure, shortened: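 Acute cytotoxicity is scored as a drop in live-cell protease activity in human lymphoblastoid LYMP1-003 cells after 16 hr compound exposure at 37 C. AC50 values come from Hill-equation modelling of concentration-response data.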

[3] = Cell Viability - LYMP1-003 - Assay at 24 hr (AID 963); further: potency means the concentration at half of the fitted maximal effect
Procedure, shortened: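 Cytotoxicity is scored as a concentration-dependent fall in ATP-linked luciferase signal in human lymphoblastoid LYMP1-003 cells treated 24 hr at 37 C in complete culture medium.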

[4] = Cell Viability - LYMP1-003 - Assay at 40 hr (AID 964); further: nearly all actives have a fitted effect of over 60% in size; further: potency means the concentration at half of the fitted maximal effect
Procedure, shortened: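 Luminescent ATP signal (CellTiter-Glo) served as the viability read-out after 40 hr compound treatment of human lymphoblastoid LYMP1-003 cells at 37 C. Decreases in ATP were fitted with the Hill equation to give AC50.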

[5] = Cell Viability - LYMP2-003 (AID 965);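 further: cells exposed to compounds for 24 h before reading; nearly all actives have a fitted effect of over 50% in size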; further: potency means the concentration at half of the fitted maximal effect
Procedure, shortened: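 Human lymphoblastoid cells (2500/well) were pre-incubated 5 hr at 37 C, then exposed to compounds over a concentration range for 24 hr at 37 C. Intracellular ATP was read by CellTiter-Glo luminescence; AC50 came from Hill-equation fits.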

[6] = Cell Viability - LYMP2-004 (AID 966); further: nearly all actives have a fitted effect of over 65% in size; further: potency means the concentration at half of the fitted maximal effect
Procedure, shortened: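 qHTS cytotoxicity: human lymphoblastoid line, 24 hr compound treatment, 37 C, complete medium. Viability read as cellular ATP via luciferase luminescence; tetraoctylammonium bromide served as positive control.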

[7] = Cell Viability - LYMP2-009 (AID 968); further: nearly all actives have a fitted effect of over 55% in size; further: potency means the concentration at half of the fitted maximal effect
[8] = Cell Viability - LYMP2-011 (AID 969); further: nearly all actives have a fitted effect of over 60% in size; further: potency means the concentration at half of the fitted maximal effect
Procedure, shortened: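 In this qHTS cytotoxicity format, compounds are tested across concentrations on human lymphoblastoid cells in complete medium for 24 hours at 37 C. Viability is taken as cellular ATP measured by luciferase luminescence.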

[9] = Cell Viability - LYMP2-013 (AID 970); further: nearly all actives have a fitted effect of over 55% in size; further: potency means the concentration at half of the fitted maximal effect
Procedure, shortened: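 Cytotoxicity is scored as a concentration-dependent drop in intracellular ATP in human lymphoblastoid cells after 24 hr compound exposure at 37 C. ATP is quantified by luciferase luminescence, and AC50 values come from Hill-equation modeling.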

[10] = Cell Viability - LYMP2-015 (AID 971); further: nearly all actives have a fitted effect of over 55% in size; further: potency means the concentration at half of the fitted maximal effect
Procedure, shortened: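 Cells are seeded at 2500 per well and incubated 5 hr at 37 C. Compounds are added across a concentration series for 24 hr at 37 C. CellTiter-Glo is added, and luminescence is read after 30 min at room temperature.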

[11] = Cell Viability - LYMP2-017 (AID 972); further: nearly all actives have a fitted effect of over 55% in size; further: potency means the concentration at half of the fitted maximal effect
Procedure, shortened: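 Cytotoxicity is scored as a concentration-dependent drop in cellular ATP in a human lymphoblastoid line after 24 hr treatment at 37 C. Values are AC50s from Hill-equation modelling.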

[12] = Cell Viability - LYMP2-019 (AID 973); further: nearly all actives have a fitted effect of over 55% in size; further: potency means the concentration at half of the fitted maximal effect
Procedure, shortened: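 Cytotoxicity is scored as a concentration-dependent drop in cellular ATP after cells (2500/well) receive compound for 24 hr at 37 C. Tetraoctylammonium bromide serves as positive control.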

[13] = Cell Viability - LYMP2-021 (AID 974); further: potency means the concentration at half of the fitted maximal effect
Procedure, shortened: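 Loss of cellular ATP, measured with a luciferase-based CellTiter-Glo readout, serves as the toxicity signal in human lymphoblastoid cells treated for 24 hours at 37 C. Potency is reported as AC50 from a standard Hill model.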

[14] = Cell Viability - LYMP2-023 (AID 975); further: nearly all actives have a fitted effect of over 55% in size; further: potency means the concentration at half of the fitted maximal effect
Procedure, shortened: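 Steps: seed 2500 human lymphoblastoid cells per well, incubate 5 hr at 37 C, add compound for 24 hr at 37 C, add CellTiter-Glo, hold 30 min at room temperature, read luminescence. AC50 derived by Hill modelling.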

[15] = Cell Viability - LYMP2-025 (AID 976); further: potency means the concentration at half of the fitted maximal effect
Procedure, shortened: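 Acute cytotoxicity is scored as a concentration-dependent fall in intracellular ATP, measured by luciferase luminescence, in human lymphoblastoid LYMP2-025 cells exposed to compound for 24 hours at 37 C. AC50 values come from standard Hill fits.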

[16] = Cell Viability - LYMP2-002 (AID 977);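 further: compound exposure lasted 24 h at 37 °C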; further: potency means the concentration at half of the fitted maximal effect
Procedure, shortened: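 Human lymphoblastoid cells, 2500/well, complete medium; 5 h 37 C settle; compound 24 h 37 C; CellTiter-Glo, 30 min RT; luminescence. Decrease in ATP = cytotoxicity; AC50 via Hill equation.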

[17] = Cell Viability - LYMP2-006 (AID 978); further: nearly all actives have a fitted effect of over 60% in size; further: potency means the concentration at half of the fitted maximal effect
Procedure, shortened: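 Human lymphoblastoid cells, 2500 per well, were preincubated 5 hr at 37 C, then exposed to compounds for 24 hr at 37 C in complete medium. Viability was read as intracellular ATP by CellTiter-Glo luminescence; AC50 from Hill-equation fits of qHTS concentration-response data.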

[18] = Cell Viability - LYMP2-007 (AID 979);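 further: cells exposed to compound for 24 h before reading; nearly all actives have a fitted effect of over 60% in size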; further: potency means the concentration at half of the fitted maximal effect
Procedure, shortened: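 Cells are seeded at 2500 per well and rested 5 hr. Compounds are then added over a concentration series for 24 hr at 37 C. CellTiter-Glo is added for 30 min at room temperature before luminescence reading.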

[19] = Cell Viability - LYMP2-008 (AID 980); further: nearly all actives have a fitted effect of over 60% in size; further: potency means the concentration at half of the fitted maximal effect
Procedure, shortened: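 Cells seeded at 2500/well and rested 5 hr at 37 C; compounds added over a concentration range and incubated 24 hr at 37 C; CellTiter-Glo added, 30 min at room temperature; luminescence read and AC50 fitted with Hill model.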

[20] = Cell Viability - LYMP2-010 (AID 981); further: nearly all actives have a fitted effect of over 55% in size; further: potency means the concentration at half of the fitted maximal effect
Procedure, shortened: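 Steps: seed 2500 LYMP2-010 cells per well; incubate 5 hr at 37 C; add compound; incubate 24 hr at 37 C; add CellTiter-Glo, wait 30 min at room temperature; read luminescence. Concentration-response fitted to Hill equation for AC50.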

Row | Compound | outcome [1] | Potency [2] | Potency [3] | Potency [4] | Potency [5] | Potency [6] | Potency [7] | Potency [8] | Potency [9] | Potency [10] | Potency [11] | Potency [12] | Potency [13] | Potency [14] | Potency [15] | Potency [16] | Potency [17] | Potency [18] | Potency [19] | Potency [20]
1 | CC1=NN(c2ccccc2)C(=O)C1 | inactive | inactive | inactive | inactive | inactive | inactive | inactive | inactive | inactive | inactive | inactive | inactive | inactive | inactive | inactive | inactive | inactive | inactive | inactive | inactive
2 | Cc1nnc(NS(=O)(=O)c2ccc(N)cc2)s1 | inactive | inactive | inactive | inactive | inactive | inactive | inactive | inactive | inactive | inactive | inactive | inactive | inactive | inactive | inactive | inactive | inactive | inactive | inactive | inactive
3 | CC[C@H](C)C(=O)O[C@H]1C[C@@H](C)C=C2C=C[C@H](C)[C@H](CC[C@@H]3C[C@@H](O)CC(=O)O3)[C@H]21 | inactive | inactive | inactive | – | – | – | inactive | inactive | inactive | inactive | inactive | inactive | inactive | inactive | inactive | inactive | – | inactive | inactive | –
4 | CN(C)c1ccc(C(=C2C=CC(=[N+](C)C)C=C2)c2ccc(N(C)C)cc2)cc1 | – | 15.8 µM (active) | 7.94 µM (active) | 2.51 µM (active) | 3.16 µM (active) | 1.58 µM (active) | 2.51 µM (active) | 2.51 µM (active) | 3.98 µM (active) | 2.51 µM (active) | 3.98 µM (active) | 3.16 µM (active) | 2.51 µM (active) | 3.16 µM (active) | 6.31 µM (active) | 2.51 µM (active) | 3.16 µM (active) | 2.51 µM (active) | 2 µM (active) | 1.26 µM (active)
5 | Cc1noc(NS(=O)(=O)c2ccc(N)cc2)c1C | inactive | inactive | inactive | inactive | inactive | inactive | inactive | inactive | inactive | inactive | inactive | inactive | inactive | inactive | inactive | inactive | inactive | inactive | inactive | inactive
6 | N=C(N)c1ccc(OCCCCCOc2ccc(C(=N)N)cc2)cc1 | inactive | inactive | inactive | 39.8 µM (active) | inactive | inactive | inactive | – | – | – | – | – | – | inactive | inactive | – | – | 39.8 µM (active) | – | 39.8 µM (active)
7 | COc1ccc2cc3[n+](cc2c1OC)CCc1cc2c(cc1-3)OCO2 | inactive | inactive | inactive | – | inactive | inactive | – | inactive | – | – | – | – | – | inactive | inactive | inactive | – | – | – | –
8 | O=C(N[C@H](CO)[C@H](O)c1ccc([N+](=O)[O-])cc1)C(Cl)Cl | inactive | inactive | inactive | inactive | inactive | inactive | inactive | inactive | inactive | inactive | inactive | inactive | inactive | inactive | inactive | inactive | inactive | inactive | inactive | inactive
9 | CC(=O)[C@H]1CC[C@H]2[C@@H]3CCC4=CC(=O)CC[C@]4(C)[C@H]3CC[C@]12C | – | inactive | – | – | – | – | – | – | – | – | – | – | – | – | – | – | inactive | – | – | –
10 | CCc1cc(C(N)=S)ccn1 | inactive | inactive | inactive | inactive | inactive | inactive | inactive | inactive | inactive | inactive | inactive | inactive | inactive | inactive | inactive | inactive | inactive | inactive | inactive | inactive
11 | NC(N)=NC(N)=NCCc1ccccc1 | inactive | inactive | inactive | inactive | inactive | – | inactive | inactive | inactive | – | inactive | – | inactive | inactive | inactive | inactive | inactive | inactive | inactive | inactive
12 | C[C@]12C=CC(=O)C=C1CC[C@@H]1[C@@H]2C(=O)C[C@@]2(C)[C@H]1CC[C@]2(O)C(=O)CO | inactive | inactive | inactive | inactive | inactive | inactive | inactive | inactive | inactive | inactive | inactive | inactive | inactive | inactive | inactive | inactive | inactive | inactive | inactive | inactive
13 | Cc1ccnc2c1NC(=O)c1cccnc1N2C1CC1 | inactive | inactive | inactive | inactive | inactive | inactive | inactive | inactive | inactive | inactive | inactive | inactive | inactive | inactive | inactive | inactive | inactive | inactive | inactive | inactive
14 | Cc1ncc([N+](=O)[O-])n1CCO | inactive | inactive | inactive | inactive | inactive | inactive | inactive | inactive | inactive | inactive | inactive | inactive | inactive | inactive | inactive | inactive | inactive | inactive | inactive | inactive
15 | NNC(=O)c1ccncc1 | inactive | inactive | inactive | inactive | inactive | inactive | inactive | inactive | inactive | inactive | inactive | inactive | inactive | inactive | inactive | inactive | inactive | inactive | inactive | inactive
16 | Cc1cc(NS(=O)(=O)c2ccc(N)cc2)no1 | inactive | inactive | inactive | inactive | inactive | inactive | inactive | inactive | inactive | inactive | inactive | inactive | inactive | inactive | inactive | inactive | inactive | inactive | inactive | inactive
17 | O=C(O)c1cc(=O)[nH]c(=O)[nH]1 | inactive | inactive | inactive | inactive | inactive | inactive | inactive | inactive | inactive | inactive | inactive | inactive | inactive | inactive | inactive | inactive | inactive | inactive | inactive | inactive
